# Publication PMC7862700, “An all-to-all approach to the identification of sequence-specific readers for epigenetic DNA modifications on cytosine”
# Legend:
# Assay in all cases: DAPPL (digital affinity profiling via proximity ligation, sequencing); 10 mM Tris-HCl pH 7.5, 50 mM NaCl, 1 mM DTT, 4% glycerol, room temperature, 30 min; GST-TFs on glutathione beads, 16-mer random dsDNA library, 0.1% formaldehyde crosslink after washing; high values mean tight binding
# FLI1 = target: T1, FLI1 (Homo sapiens, UniProt Q01543 1-452); details: protein: recombinant; tags: N-terminal GST; dsDNA, one strand shown
# T1 sequence: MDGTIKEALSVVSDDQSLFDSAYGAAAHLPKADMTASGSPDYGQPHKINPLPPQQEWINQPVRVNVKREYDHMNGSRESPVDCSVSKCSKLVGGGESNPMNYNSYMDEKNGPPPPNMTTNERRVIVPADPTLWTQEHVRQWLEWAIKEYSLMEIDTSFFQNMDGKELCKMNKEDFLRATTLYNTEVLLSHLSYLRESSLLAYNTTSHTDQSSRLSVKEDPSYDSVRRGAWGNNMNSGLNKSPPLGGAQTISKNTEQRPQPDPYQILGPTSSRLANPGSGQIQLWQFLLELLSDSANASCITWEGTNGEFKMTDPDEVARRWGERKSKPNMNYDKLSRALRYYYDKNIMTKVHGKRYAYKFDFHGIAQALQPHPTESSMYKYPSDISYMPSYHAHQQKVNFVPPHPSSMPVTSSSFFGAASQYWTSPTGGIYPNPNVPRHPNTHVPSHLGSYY
# How it was run: (§1)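 Binding signal is each hexamer's read frequency for a factor divided by its frequency in the tag-only sample. The factors were GST-fused human transcription factors from yeast, captured on glutathione beads, DNA-barcoded and pooled with that sample. Pools were incubated with 200 nmole of a random double-stranded 16-mer DNA library in Tris/NaCl/DTT/glycerol buffer at room temperature for 30 min, then washed, crosslinked with 0.1% formaldehyde, proximity-ligated with BsaI/T4 ligase (1 h, 37 °C), PCR-amplified and sequenced on an Illumina NextSeq500.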
# ELK1 = target: T2, ELK1 (Homo sapiens, UniProt P19419 1-428); details: protein: recombinant; tags: N-terminal GST; dsDNA, one strand shown
# T2 sequence: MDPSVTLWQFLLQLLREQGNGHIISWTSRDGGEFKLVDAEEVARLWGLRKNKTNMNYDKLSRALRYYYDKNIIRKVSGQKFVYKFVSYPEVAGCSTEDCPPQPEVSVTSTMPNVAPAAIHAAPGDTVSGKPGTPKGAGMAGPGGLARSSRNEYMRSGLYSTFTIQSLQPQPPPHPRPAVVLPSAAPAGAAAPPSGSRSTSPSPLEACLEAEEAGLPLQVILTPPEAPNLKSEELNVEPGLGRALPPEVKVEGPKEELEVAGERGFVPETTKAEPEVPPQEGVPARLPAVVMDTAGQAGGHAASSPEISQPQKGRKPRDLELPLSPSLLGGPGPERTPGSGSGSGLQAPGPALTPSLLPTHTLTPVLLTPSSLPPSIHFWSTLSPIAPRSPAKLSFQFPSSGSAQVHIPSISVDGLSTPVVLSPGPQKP
# How it was run: as §1
# GABPA = target: T3, GABPA (Homo sapiens, UniProt Q06546 1-454); details: protein: recombinant; tags: N-terminal GST; dsDNA, one strand shown
# T3 sequence: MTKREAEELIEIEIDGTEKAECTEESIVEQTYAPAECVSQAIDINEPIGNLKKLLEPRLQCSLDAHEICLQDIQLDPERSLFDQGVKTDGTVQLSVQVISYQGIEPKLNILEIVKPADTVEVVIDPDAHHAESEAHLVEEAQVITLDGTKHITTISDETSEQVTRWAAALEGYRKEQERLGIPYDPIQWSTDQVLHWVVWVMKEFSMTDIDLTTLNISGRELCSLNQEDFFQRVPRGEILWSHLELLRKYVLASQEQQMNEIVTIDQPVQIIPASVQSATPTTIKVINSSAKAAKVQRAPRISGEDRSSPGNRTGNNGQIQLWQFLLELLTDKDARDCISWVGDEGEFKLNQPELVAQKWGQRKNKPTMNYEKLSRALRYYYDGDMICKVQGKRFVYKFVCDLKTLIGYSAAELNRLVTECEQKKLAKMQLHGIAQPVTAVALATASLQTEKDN
# How it was run: as §1
# ERG = target: T4, ERG (Homo sapiens, UniProt P11308 1-479); details: protein: recombinant; tags: N-terminal GST; dsDNA, one strand shown
# T4 sequence: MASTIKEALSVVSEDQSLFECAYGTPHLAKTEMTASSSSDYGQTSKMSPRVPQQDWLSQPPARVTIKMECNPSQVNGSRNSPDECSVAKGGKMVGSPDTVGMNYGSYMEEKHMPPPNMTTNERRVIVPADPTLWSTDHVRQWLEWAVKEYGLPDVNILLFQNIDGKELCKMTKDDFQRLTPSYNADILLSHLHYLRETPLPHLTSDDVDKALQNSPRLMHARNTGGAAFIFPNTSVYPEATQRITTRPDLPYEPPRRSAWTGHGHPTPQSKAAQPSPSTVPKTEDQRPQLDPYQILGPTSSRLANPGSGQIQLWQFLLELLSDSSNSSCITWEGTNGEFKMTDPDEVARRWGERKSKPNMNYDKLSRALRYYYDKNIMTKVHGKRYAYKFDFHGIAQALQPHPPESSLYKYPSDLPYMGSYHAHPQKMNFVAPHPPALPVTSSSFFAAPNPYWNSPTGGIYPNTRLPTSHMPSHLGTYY
# How it was run: as §1
# ELF1 = ELF1 (Homo sapiens, UniProt P32519 1-619); details: protein: recombinant; tags: N-terminal GST; dsDNA, one strand shown
# How it was run: as §1
# EHF = target: T5, EHF (Homo sapiens, UniProt Q9NZC4 1-300); details: protein: recombinant; tags: N-terminal GST; dsDNA, one strand shown
# T5 sequence: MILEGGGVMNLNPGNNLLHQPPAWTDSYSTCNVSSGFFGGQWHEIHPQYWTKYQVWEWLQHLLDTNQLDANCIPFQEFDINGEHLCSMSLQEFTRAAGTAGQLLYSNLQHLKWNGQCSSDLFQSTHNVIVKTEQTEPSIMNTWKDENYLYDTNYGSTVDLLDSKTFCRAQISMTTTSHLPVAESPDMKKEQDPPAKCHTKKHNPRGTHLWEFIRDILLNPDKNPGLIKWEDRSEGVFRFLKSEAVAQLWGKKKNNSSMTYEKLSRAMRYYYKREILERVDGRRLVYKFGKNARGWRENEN
# How it was run: as §1
# SPI1 = SPI1 (Homo sapiens, UniProt P17947 1-270); details: protein: recombinant; tags: N-terminal GST; dsDNA, one strand shown
# How it was run: as §1
# SPIB = SPIB (Homo sapiens, UniProt Q01892 1-262); details: protein: recombinant; tags: N-terminal GST; dsDNA, one strand shown
# How it was run: as §1
# ELK3 = target: T6, ELK3 (Homo sapiens, UniProt P41970 1-407); details: protein: recombinant; tags: N-terminal GST; dsDNA, one strand shown
# T6 sequence: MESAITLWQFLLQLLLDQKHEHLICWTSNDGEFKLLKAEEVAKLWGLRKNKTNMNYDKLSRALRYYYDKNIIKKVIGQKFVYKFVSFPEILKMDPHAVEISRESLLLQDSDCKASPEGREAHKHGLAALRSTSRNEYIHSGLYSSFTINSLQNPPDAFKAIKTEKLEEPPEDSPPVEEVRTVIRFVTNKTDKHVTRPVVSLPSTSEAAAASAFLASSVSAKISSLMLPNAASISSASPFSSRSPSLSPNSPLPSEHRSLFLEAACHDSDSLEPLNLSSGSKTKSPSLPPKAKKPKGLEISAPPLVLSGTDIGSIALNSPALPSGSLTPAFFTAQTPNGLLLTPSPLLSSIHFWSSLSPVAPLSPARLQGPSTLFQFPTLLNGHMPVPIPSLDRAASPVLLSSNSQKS
# How it was run: as §1
# FEV = target: T7, FEV (Homo sapiens, UniProt Q99581 1-238); details: protein: recombinant; tags: N-terminal GST; dsDNA, one strand shown
# T7 sequence: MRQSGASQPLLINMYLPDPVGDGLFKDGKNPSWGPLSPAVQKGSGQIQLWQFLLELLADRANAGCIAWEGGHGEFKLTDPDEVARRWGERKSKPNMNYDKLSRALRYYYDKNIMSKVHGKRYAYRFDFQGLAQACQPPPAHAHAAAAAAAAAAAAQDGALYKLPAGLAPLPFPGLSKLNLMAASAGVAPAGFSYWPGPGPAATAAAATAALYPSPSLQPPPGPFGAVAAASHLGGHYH
# How it was run: as §1
# ETV5 = ETV5 (Homo sapiens, UniProt P41161 1-510); details: protein: recombinant; tags: N-terminal GST; dsDNA, one strand shown
# How it was run: as §1
# HSF1 = HSF1 (Homo sapiens, UniProt Q00613 1-529); details: protein: recombinant; tags: N-terminal GST; chain copies: 3; dsDNA, one strand shown
# How it was run: as §1
# SPIC = target: T8, SPIC (Homo sapiens, UniProt Q8N5J4 1-248); details: protein: recombinant; tags: N-terminal GST; dsDNA, one strand shown
# T8 sequence: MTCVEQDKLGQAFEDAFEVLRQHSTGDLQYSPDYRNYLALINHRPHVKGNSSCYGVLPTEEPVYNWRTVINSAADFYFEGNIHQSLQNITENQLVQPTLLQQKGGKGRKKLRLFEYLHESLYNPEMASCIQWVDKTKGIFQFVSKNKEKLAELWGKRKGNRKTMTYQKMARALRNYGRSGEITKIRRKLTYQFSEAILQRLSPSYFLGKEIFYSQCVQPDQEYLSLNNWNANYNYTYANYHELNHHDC
# How it was run: as §1
# ELF4 = ELF4 (Homo sapiens, UniProt Q99607 1-663); details: protein: recombinant; tags: N-terminal GST; dsDNA, one strand shown
# How it was run: as §1
# ELK4 = target: T9, ELK4 (Homo sapiens, UniProt P28324-2 1-405); details: protein: recombinant; tags: N-terminal GST; dsDNA, one strand shown
# T9 sequence: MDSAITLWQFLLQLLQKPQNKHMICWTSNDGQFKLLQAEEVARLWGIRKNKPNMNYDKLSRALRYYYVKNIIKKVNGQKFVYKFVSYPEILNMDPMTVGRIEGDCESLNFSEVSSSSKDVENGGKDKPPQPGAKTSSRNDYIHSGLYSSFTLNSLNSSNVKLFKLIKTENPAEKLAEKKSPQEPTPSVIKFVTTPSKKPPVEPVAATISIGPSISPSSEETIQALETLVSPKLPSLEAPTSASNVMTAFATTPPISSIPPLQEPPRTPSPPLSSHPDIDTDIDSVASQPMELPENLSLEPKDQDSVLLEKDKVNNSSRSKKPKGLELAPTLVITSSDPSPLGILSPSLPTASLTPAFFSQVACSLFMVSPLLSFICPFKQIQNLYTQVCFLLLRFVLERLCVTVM
# How it was run: as §1
# ETV2 = target: T10, ETV2 (Homo sapiens, UniProt O00321 1-342); details: protein: recombinant; tags: N-terminal GST; dsDNA, one strand shown
# T10 sequence: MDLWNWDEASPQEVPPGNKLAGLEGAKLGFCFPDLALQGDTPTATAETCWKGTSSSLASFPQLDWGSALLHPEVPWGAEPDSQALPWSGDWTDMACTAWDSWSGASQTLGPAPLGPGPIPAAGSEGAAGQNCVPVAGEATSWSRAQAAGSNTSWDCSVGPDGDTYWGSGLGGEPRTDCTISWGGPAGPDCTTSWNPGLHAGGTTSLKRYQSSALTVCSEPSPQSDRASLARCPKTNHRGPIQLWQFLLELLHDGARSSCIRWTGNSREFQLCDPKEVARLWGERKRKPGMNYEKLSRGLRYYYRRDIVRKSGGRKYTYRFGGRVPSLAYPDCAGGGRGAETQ
# How it was run: as §1
# ELF3 = target: T11, ELF3 (Homo sapiens, UniProt P78545 1-371); details: protein: recombinant; tags: N-terminal GST; dsDNA, one strand shown
# T11 sequence: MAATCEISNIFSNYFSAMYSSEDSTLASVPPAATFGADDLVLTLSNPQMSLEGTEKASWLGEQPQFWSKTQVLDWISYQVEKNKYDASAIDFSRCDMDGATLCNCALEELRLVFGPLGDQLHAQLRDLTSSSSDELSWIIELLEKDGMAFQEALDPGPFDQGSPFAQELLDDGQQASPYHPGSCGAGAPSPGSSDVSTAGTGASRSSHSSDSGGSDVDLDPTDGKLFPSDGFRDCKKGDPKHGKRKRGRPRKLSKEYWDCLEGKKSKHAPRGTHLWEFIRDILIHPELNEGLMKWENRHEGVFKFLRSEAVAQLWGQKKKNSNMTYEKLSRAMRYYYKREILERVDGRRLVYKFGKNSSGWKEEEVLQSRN
# How it was run: as §1
# CRX = CRX (Homo sapiens, UniProt O43186 1-299); details: protein: recombinant; tags: N-terminal GST; dsDNA, one strand shown
# How it was run: as §1
# ETV1 = ETV1 (Homo sapiens, UniProt P50549 1-477); details: protein: recombinant; tags: N-terminal GST; dsDNA, one strand shown
# How it was run: as §1
# ELF1, sequence (P32519 whole entry): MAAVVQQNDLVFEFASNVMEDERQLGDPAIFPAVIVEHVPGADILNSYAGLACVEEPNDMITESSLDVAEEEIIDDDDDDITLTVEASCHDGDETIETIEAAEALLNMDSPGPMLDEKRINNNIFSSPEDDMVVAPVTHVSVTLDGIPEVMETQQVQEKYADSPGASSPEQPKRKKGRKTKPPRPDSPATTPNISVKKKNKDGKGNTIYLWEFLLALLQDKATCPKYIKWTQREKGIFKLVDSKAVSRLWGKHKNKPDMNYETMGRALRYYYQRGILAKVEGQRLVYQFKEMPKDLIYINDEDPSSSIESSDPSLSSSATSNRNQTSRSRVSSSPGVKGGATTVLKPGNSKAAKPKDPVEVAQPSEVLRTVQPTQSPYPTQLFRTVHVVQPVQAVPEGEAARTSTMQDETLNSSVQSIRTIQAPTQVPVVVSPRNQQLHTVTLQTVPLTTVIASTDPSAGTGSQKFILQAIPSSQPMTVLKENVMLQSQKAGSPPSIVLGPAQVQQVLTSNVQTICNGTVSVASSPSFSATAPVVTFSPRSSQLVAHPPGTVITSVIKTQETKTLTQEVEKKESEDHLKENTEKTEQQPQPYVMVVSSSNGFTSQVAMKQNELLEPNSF
# ETV5, sequence (P41161 whole entry): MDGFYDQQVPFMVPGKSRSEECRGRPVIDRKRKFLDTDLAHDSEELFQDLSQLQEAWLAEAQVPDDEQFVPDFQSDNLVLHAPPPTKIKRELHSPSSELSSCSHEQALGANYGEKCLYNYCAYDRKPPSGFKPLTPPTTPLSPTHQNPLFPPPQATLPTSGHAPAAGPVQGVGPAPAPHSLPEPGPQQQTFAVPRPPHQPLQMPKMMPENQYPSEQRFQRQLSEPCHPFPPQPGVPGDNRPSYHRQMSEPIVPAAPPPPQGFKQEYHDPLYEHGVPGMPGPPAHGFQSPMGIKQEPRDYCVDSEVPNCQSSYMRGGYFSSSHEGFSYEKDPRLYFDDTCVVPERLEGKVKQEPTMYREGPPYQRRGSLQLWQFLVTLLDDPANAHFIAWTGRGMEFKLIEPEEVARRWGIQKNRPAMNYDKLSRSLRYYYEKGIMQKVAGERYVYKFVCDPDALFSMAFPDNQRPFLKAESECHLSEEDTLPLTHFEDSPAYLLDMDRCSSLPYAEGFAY
# CRX, sequence (O43186 whole entry): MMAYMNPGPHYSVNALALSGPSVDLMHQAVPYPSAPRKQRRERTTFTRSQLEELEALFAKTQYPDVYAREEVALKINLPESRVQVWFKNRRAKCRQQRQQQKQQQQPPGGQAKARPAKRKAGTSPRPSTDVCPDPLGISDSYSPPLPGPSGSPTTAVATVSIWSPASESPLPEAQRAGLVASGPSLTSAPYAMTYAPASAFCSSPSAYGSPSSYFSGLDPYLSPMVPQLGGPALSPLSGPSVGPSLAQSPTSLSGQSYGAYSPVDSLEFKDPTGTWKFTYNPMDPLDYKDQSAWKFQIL
# ELF4, sequence (Q99607 whole entry): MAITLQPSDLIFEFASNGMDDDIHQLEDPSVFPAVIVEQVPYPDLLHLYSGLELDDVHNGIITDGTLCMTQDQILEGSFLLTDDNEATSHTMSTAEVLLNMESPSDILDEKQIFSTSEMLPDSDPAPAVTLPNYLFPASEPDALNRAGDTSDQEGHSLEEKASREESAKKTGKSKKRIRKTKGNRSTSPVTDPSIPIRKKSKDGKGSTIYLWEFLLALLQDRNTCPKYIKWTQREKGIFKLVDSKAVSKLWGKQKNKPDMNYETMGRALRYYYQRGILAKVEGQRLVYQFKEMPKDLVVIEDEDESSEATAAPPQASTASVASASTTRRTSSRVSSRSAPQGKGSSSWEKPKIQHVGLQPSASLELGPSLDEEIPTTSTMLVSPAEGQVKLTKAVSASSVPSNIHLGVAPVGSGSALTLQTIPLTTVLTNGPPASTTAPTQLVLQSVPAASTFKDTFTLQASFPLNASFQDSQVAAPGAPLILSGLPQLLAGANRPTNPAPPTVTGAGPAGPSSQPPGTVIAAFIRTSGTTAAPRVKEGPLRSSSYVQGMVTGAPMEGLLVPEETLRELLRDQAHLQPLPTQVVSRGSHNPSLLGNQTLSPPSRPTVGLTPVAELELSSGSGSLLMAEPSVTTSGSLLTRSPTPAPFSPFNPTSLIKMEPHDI
# ETV1, sequence (P50549 whole entry): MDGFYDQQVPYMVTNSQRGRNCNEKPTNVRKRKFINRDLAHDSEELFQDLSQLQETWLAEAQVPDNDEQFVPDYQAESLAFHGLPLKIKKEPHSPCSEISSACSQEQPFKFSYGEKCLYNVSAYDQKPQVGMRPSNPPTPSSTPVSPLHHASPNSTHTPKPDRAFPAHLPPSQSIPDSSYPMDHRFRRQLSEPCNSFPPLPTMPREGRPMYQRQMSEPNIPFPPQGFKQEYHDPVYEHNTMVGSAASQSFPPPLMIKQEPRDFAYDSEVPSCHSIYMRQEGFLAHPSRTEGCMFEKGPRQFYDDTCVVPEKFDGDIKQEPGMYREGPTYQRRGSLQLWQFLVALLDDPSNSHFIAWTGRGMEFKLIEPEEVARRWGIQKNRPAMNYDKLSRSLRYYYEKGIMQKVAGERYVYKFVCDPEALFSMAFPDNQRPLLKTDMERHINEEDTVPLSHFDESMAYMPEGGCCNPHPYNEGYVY
# HSF1, sequence (Q00613 whole entry): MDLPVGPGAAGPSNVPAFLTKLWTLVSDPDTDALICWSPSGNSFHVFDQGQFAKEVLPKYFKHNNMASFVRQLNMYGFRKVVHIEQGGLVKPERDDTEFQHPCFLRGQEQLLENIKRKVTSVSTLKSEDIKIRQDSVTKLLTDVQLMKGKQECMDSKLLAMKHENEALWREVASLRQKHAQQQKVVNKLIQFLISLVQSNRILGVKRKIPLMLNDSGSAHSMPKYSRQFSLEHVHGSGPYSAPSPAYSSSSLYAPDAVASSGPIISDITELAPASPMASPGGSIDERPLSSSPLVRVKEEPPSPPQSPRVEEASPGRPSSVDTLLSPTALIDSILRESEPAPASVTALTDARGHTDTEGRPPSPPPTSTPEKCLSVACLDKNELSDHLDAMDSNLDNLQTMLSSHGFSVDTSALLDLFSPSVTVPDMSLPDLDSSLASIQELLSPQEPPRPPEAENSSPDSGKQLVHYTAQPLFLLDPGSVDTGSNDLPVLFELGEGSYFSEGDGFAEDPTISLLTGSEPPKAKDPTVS
# SPIB, sequence (Q01892 whole entry): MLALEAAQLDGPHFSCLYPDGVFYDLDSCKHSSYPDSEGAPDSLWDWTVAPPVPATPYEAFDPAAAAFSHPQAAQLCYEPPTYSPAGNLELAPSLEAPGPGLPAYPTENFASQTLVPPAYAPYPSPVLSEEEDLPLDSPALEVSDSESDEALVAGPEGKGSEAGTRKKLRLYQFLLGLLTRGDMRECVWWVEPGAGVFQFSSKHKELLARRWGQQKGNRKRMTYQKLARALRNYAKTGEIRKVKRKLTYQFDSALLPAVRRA
sequence,measurement,setting,value
CTCTCC,binding signal,FLI1,"1.35 fold enrichment (6-mer frequency, TF over GST control)"
same,binding signal,ELK1,"1.33 fold enrichment (6-mer frequency, TF over GST control)"
same,binding signal,GABPA,"1.37 fold enrichment (6-mer frequency, TF over GST control)"
same,binding signal,ERG,"1.22 fold enrichment (6-mer frequency, TF over GST control)"
same,binding signal,ELF1,"1.4 fold enrichment (6-mer frequency, TF over GST control)"
same,binding signal,EHF,"1.34 fold enrichment (6-mer frequency, TF over GST control)"
same,binding signal,SPI1,"1.41 fold enrichment (6-mer frequency, TF over GST control)"
same,binding signal,SPIB,"1.35 fold enrichment (6-mer frequency, TF over GST control)"
same,binding signal,ELK3,"1.37 fold enrichment (6-mer frequency, TF over GST control)"
same,binding signal,FEV,"1.32 fold enrichment (6-mer frequency, TF over GST control)"
same,binding signal,ETV5,"1.24 fold enrichment (6-mer frequency, TF over GST control)"
same,binding signal,HSF1,"1.32 fold enrichment (6-mer frequency, TF over GST control)"
same,binding signal,SPIC,"1.41 fold enrichment (6-mer frequency, TF over GST control)"
same,binding signal,ELF4,"1.5 fold enrichment (6-mer frequency, TF over GST control)"
same,binding signal,ELK4,"1.37 fold enrichment (6-mer frequency, TF over GST control)"
same,binding signal,ETV2,"1.32 fold enrichment (6-mer frequency, TF over GST control)"
same,binding signal,ELF3,"1.6 fold enrichment (6-mer frequency, TF over GST control)"
same,binding signal,CRX,"1.15 fold enrichment (6-mer frequency, TF over GST control)"
same,binding signal,ETV1,"1.42 fold enrichment (6-mer frequency, TF over GST control)"
